From PubChem BioAssay (NCATS) come the findings set out here.

Records with an inconclusive call do not appear. The source made the active and inactive calls. Calls come from the whole dose curve; as a rule, active = well fitted curve in the direction sought with a large enough effect; inconclusive = small, poorly fitted or top-dose-only effect, or another doubt; inactive = no such curve, though single readings can be large; an effect the other way counts as inactive or inconclusive.

The target of assay [1] is Calcium and integrin-binding protein 1 (Homo sapiens) (UniProt Q99828). In words: Primary qHTS for Identification of Calcium Integrin Binding Protein 1 (CIB1) Competitor (AID 1508620).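 Note: GST tagged CIB1 binding a fluorescein labelled alphaIIb integrin peptide tracer; top concentration of the series differs between compounds.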 The note with it: CIB1-GST / FITC-alphaIIb peptide fluorescence polarization; series mostly up to 57.7 µM. A digest of the protocol:
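Fluorescence polarization competition: CIB1-GST (1 uM final) preincubated with compound 15 min at room temperature, then FITC-labeled alphaIIb peptide (100 nM final) added for another 15 min. Polarization read at Ex 480/Em 540.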

Assay [2] in a line: Primary qHTS for inhibitors of nuclear receptor binding SET domain protein 2 (NSD2) in an isogenic RCH-ACV NSD2 p.E1099K mutant (9B) (AID 1645876). Note: nearly all actives have a fitted effect of over 70% in size. The note with it: RCH-ACV NSD2 E1099K (9B) viability, CellTiter-Glo, 72 h; series mostly up to 44.9 µM.
A short description of assay [3]: Primary qHTS for inhibitors of nuclear receptor binding SET domain protein 2 (NSD2) in an RCH-ACV wild type WT cells (2C) (AID 1645877). Note: nearly all actives have a fitted effect of over 70% in size. Note: potency is the fitted concentration of half-maximal effect. The settings on record: RCH-ACV (leukaemia line) NSD2 WT (2C) viability, CellTiter-Glo, 72 h; series mostly up to 44.9 µM.

Calcium and integrin-binding protein 1 (Homo sapiens), sequence (Q99828 whole entry, looked up): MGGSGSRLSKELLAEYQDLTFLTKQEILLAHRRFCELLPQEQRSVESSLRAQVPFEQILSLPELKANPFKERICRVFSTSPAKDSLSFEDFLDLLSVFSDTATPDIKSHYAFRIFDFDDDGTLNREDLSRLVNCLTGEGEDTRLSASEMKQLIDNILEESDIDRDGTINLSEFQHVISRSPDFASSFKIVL

For `CC(=O)C1CCC(=O)N1Cc1ccccc1` (stereo not given), the Potency result in assay [1], in assay [2] and in assay [3] was “inactive” throughout.
`COC(=O)C1=CO[C@@H](O[C@@H]2O[C@H](CO)[C@@H](O)[C@H](O)[C@H]2O)[C@@H]2C(C)CC(=O)[C@]12O` (stereo not given in full): the Potency result in assay [1], in assay [2] and in assay [3] was “inactive” in each case.
For `CC(O)C(O)/C=C/C=C/C(=O)O[C@@H]1C=C(C(=O)O)[C@](O)(CO)[C@@]2(C)CCCC(C)(C)[C@H]12` (stereo not given in full), the Potency result in assay [1], in assay [2] and in assay [3] was “inactive” throughout.
On to `COC(=O)C1=CO[C@@H](O[C@@H]2O[C@H](CO)[C@@H](O)[C@H](O)[C@H]2O)[C@@H]2[C@@H](C)[C@@H](O)C(O)[C@H]12` (stereo not given in full), for which the Potency entry in assay [1], in assay [2] and in assay [3] was “inactive” each time.
For the compound `C=C1C2CCC3C(CCC4[C@@]3(C)CCC[C@@]4(C)C(=O)O)(C2)[C@@H]1OC(=O)/C(C)=C\C` (stereo not given in full), the Potency result in assay [1], in assay [2] and in assay [3] was “inactive” throughout.
For `Cc1ncc([N+](=O)[O-])n1C[C@H](O)CN1CCOCC1`, the Potency entry in assay [1], in assay [2] and in assay [3] was “inactive” each time.
As to `COc1cc(C(C)=O)ccc1O[C@@H]1O[C@H](CO[C@@H]2OC[C@@H](O)[C@H](O)[C@H]2O)[C@@H](O)[C@H](O)[C@H]1O`, the Potency entry in assay [1], in assay [2] and in assay [3] was “inactive” each time.
Turning to `C=C(CC/C=C(\C)C(=O)O)C1(O)CC=C(C)CC1` (stereo not given), the Potency entry in assay [1], in assay [2] and in assay [3] was “inactive” in each case.
With `C[C@]12CC/C(=N\OCC(=O)O)C=C1CC[C@@H]1[C@@H]2[C@@H](O)C[C@@]2(C)[C@H]1CC[C@]2(O)C(=O)CO`, the Potency entry in assay [1] and in assay [2] was “inactive” throughout. Besides, the Potency in assay [3] is 9.16 µM (active).
Turning to `O=C(O[C@H]1[C@H](Oc2ccc(O)cc2CO)O[C@H](CO)[C@@H](O)[C@@H]1O)c1ccccc1`, the Potency entry in assay [1], in assay [2] and in assay [3] was “inactive” in each case.
